GPR151 ag = activators of human GPR151; Q8TDV0; actives 1% (n = 650,000); activation, % at 11.2 µM; PathHunter beta-arrestin GPR151 cells, luminescence; AID 1508602; in the data active = activation above about 4.9%
TEAD-YAP inh = TEAD-YAP interaction inhibition; AID 1259422; inhibition, % at 9.12 µM; actives 1.4% (n = 640,000); HEK-TIYL cells, TEAD-Gal4/YAP UAS-luciferase luminescence; in the data active = inhibition above about 32%
FBW7 act = activators of human E3 ligase FBW7 | Q969H0 | AlphaScreen FBW7–phospho-cyclin E peptide binding, activator screen | normalized activity (activation), % at 26.1 µM | actives 0.13% (n = 650,000); in the data active = normalized activity above about 1.9%;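 note: purified mutant Fbw7 with reduced substrate affinity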
MITF primary = human MITF inhibition, primary screen | O75030 | AlphaScreen MITF homodimerization, bead proximity signal | inhibition, % at 2.6 µM | actives 0.91% (n = 650,000); in the data active = inhibition above about 50%
GPR151 conf act = human GPR151 activation, confirmation screen. shares compounds with GPR151 ag. GPR151 PathHunter beta-arrestin cells, luminescence, 90 min; % of EA-reagent control over plate median. activation, % at 11.2 µM. 6,700 tested, under 10 active;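 active = mean percent activation across replicates above the confirmation screen cutoff of 4.91%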
GPR119 counter = activates human GPR119 in a GPR151 counter-screen | AID 1508611 | activation, % at 11.2 µM | GPR119 PathHunter beta-arrestin cells, luminescence, 90 min; 0 = compound-well median, 100 = enzyme-acceptor control | shares compounds with GPR151 ag | actives 0.3% (n = 6,700);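 active = mean percent activation in the counterscreen above 29.09%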;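 note: counterscreen on off-target GPR119 to flag nonselective hits from the GPR151 activator screen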
Target sequence (Q8TDV5 whole entry, looked up): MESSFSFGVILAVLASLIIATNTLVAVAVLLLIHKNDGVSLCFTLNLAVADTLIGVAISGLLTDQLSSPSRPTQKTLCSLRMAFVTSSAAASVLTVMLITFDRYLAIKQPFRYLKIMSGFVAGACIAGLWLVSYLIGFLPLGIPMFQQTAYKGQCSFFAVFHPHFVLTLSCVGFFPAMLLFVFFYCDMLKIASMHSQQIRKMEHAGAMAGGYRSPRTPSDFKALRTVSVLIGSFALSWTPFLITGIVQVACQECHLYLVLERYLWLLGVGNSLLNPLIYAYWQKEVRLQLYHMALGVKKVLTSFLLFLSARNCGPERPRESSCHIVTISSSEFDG
Each line names hits and unclear results; the compound was inactive in the other large screens (follow-up assays come after a bar, where shown); ! = a repeat was not active. In the library only some 3.4% were active in any assay of this set; here they are far more common.

O=C(CCc1nnc(COc2ccccc2)o1)NCc1nc2ccccc2s1	GPR151 ag 5.1 | GPR151 conf act inactive | GPR119 counter inactive
CC(C)C[C@H]1C(=O)N2CCN(Cc3cnn(-c4ccccc4Cl)c3)C[C@@H]2C(=O)N1C	GPR151 ag 5.8 | GPR151 conf act inactive | GPR119 counter inactive
O=C(CSc1nnc(-c2ccc(Br)cc2)o1)NC1CCCC1	GPR151 ag 8.1 | GPR151 conf act inactive | GPR119 counter inactive
COc1ccccc1OCCOCCN1CC(C)OC(C)C1 (centres undefined)	none
COc1ccc(CSc2nnnn2C)cc1F	GPR151 ag 5.5 | GPR151 conf act inactive | GPR119 counter inactive
NC(=O)c1ccccc1NC(=O)CCn1c(=O)oc2ccccc21	GPR151 ag 5.0 | GPR151 conf act inactive | GPR119 counter inactive
N#C/C(=C\c1cn(Cc2ccccc2)c2ccccc12)C(=O)NC1CC1	GPR151 ag 5.2 | GPR151 conf act inactive | GPR119 counter inactive
CS(=O)(=O)n1nc(NCc2ccccc2)nc1NCc1ccccc1	none
Cc1cccc(C(=O)Nc2ccc3nc(N4CCCCC4)cc(C)c3c2)c1	GPR151 ag 5.8 | GPR151 conf act inactive | GPR119 counter inactive
CCN1CCN(c2nc(-c3ccccc3F)nc3ccccc23)CC1	none
C=C(C)CN1C(=O)NC(CC)(C2CCN(Cc3ccccc3C)CC2)C1=O (centres undefined)	none
O=C1NC(=S)/C(=C\c2ccccc2F)S1	GPR151 ag 7.2 | GPR151 conf act inactive | GPR119 counter inactive
c1csc(-c2nc3cnccn3c2NCc2ccc3c(c2)OCO3)c1	none
COc1cc(NC(=O)C2CCN(c3ccc(Nc4cc(OC)c(OC)c(OC)c4)nn3)CC2)cc(OC)c1OC	GPR151 ag 7.8 | GPR151 conf act inactive | GPR119 counter inactive
O=C(CSc1c(-c2ccccc2)[nH]c2ccccc12)N1CCCCC1	none
CN1C(C(=O)N2CCC(C(N)=O)CC2)=CC(c2ccc(F)cc2)=NS1(=O)=O	none
Cc1ccc(S(=O)(=O)Nc2ccc(NC(=O)/C=C/c3ccc4c(c3)OCO4)cc2)cc1	GPR151 ag 7.6 | GPR151 conf act inactive | GPR119 counter inactive
OCCOCCNc1ncnc2ccc(I)cc12	GPR151 ag 5.4 | GPR151 conf act inactive | GPR119 counter inactive
CCCn1c(SCC(=O)Nc2c(C)cccc2C)nc2c(oc3ccccc32)c1=O	none
Cc1ccccc1NC(=O)/C(C#N)=c1/c2cccc3cccc(c32)n1C	none
Fc1ccccc1COc1ccc(-c2nnc3ccc4ccccc4n23)cc1	none
Fc1ccccc1CSc1nnnn1-c1ccc2c(c1)OCO2	none
Cc1ccc(C(=O)Oc2cc(N)n(S(=O)(=O)c3ccc(C)cc3)n2)cc1	none
COc1ccccc1Nc1nc(-c2sc(C)nc2C)cs1	none
COc1ccc(C2C(C#N)=C(N)Oc3n[nH]c(C)c32)c2ccccc12 (centres undefined)	GPR151 ag 5.5 | GPR151 conf act inactive | GPR119 counter inactive
COc1ccc(Cl)cc1N(C)S(=O)(=O)c1ccc2[nH]cc(C(=O)NCCCN3CCOCC3)c(=O)c2c1	none
COCCCNC(=O)c1ccc(CNc2nc(=S)[nH]c3ccccc23)cc1	GPR151 ag 5.9 | GPR151 conf act inactive | GPR119 counter inactive
CCN(C)c1nc2nonc2nc1NC1CCCC1	GPR151 ag 5.2 | GPR151 conf act inactive | GPR119 counter inactive
CSc1ccc(NC(=O)Nc2c(C)n(-c3ccccc3)c(=O)n2C)cc1	GPR151 ag 6.5 | GPR151 conf act inactive | GPR119 counter inactive
CC(NC(=O)CSc1nc2ccccc2c(=O)n1CCCO)c1ccccc1 (centres undefined)	GPR151 ag 6.5 | GPR151 conf act inactive | GPR119 counter inactive
CCC(C)c1ccc(NC(=S)NN2CCOCC2)cc1 (centres undefined)	GPR151 ag 23 | GPR151 conf act inactive | GPR119 counter inactive
COc1cc2[nH]c(=S)n(C3CC(C)(C)NC(C)(C)C3)c(=O)c2cc1OC	GPR151 ag 7.2 | GPR151 conf act inactive | GPR119 counter inactive
CCc1cc(C(=O)COc2ccccc2)c(OC)cc1OC	none
O=c1[nH]c(O)c(C=NCc2cccc(C(F)(F)F)c2)c(=O)[nH]1	none
O=C(O)c1cc(C(=O)O)cc(N2C(=O)c3cccc([N+](=O)[O-])c3C2=O)c1	none
COc1ccc(CCNC2CC(=O)N(c3ccccc3)C2=O)cc1 (centres undefined)	GPR151 ag 5.8 | GPR151 conf act inactive | GPR119 counter inactive
OCCOCCN1CCN(Cc2cccc3ccccc23)CC1	none
Cc1ccc(-c2csc3nnc(SCC(=O)N4CCOCC4)n23)cc1	GPR151 ag 5.0 | GPR151 conf act inactive | GPR119 counter inactive
COc1ccc(C#C[C@@H]2C=C[C@H](OC(C)=O)[C@@H](COC(C)=O)O2)cc1	GPR151 ag 9.3! (no result: TEAD-YAP inh) | GPR151 conf act inactive | GPR119 counter inactive
O=C(Nc1ccc(N2CCC(NCCN3CCNC3=O)CC2)cc1)C1CCCC1	GPR151 ag 6.3 | GPR151 conf act inactive | GPR119 counter inactive
Cc1ccc(NC(=O)CCNc2c(N3CCCC3)c(=O)c2=O)cc1Cl	GPR151 ag 12 | GPR151 conf act inactive | GPR119 counter inactive
CC(=O)Nc1ccc(-c2nnn(Cc3nnnn3-c3ccc(Cl)cc3)n2)cc1Cl	none
Cn1cccc1CN1CCN(C(=O)c2ccc([N+](=O)[O-])cc2)CC1	none
CCOC(=O)c1c(NC(=O)c2ccc(Cl)cc2Cl)sc(C(=O)Nc2ccc(OC)cc2)c1C	none
O=C(N/N=C/c1ccc(O)c(O)c1O)c1ccc(Cl)cc1Cl	none
O=C(Nc1ccc2c(c1)OCO2)c1cccc(Nc2ccc3ncccc3c2)n1	GPR151 ag 6.3 | GPR151 conf act inactive | GPR119 counter inactive
CCCCOc1ccc(/C=C/C(=O)N2CCCCC2)cc1	GPR151 ag 5.6 | GPR151 conf act inactive | GPR119 counter inactive
COc1ccc(NC2=CC(=O)C=CC2=O)cc1	none
Cc1ccc(NC(=O)C2CCCN2c2nn3c(=O)cc(C)nc3s2)c(Cl)c1 (centres undefined)	GPR151 ag 5.0 | GPR151 conf act inactive | GPR119 counter inactive
CCOC(=O)C1=[N+]([O-])OC(C(=O)OCC)C1CC(C)=O (centres undefined)	none
CCOC(=O)c1ccc(NC(=S)N2CCN(C(=O)OCC)CC2)cc1	none
O=C(N/N=C/c1cc([N+](=O)[O-])ccc1O)C12CC3CC(CC(C3)C1)C2	GPR151 ag 5.1 | GPR151 conf act inactive | GPR119 counter inactive
COCC(=O)N1CCc2c(C(=O)OC)c(OCCCc3ccccc3)cc(=O)n2CC1	none
O=C(CCc1nnc(Cc2c[nH]c3ccccc23)o1)N1CCCCC1CCc1ccccn1 (centres undefined)	none
Cn1c(=O)n(C)c2cc(S(=O)(=O)Nc3cccc(C(F)(F)F)c3)ccc21	GPR151 ag 5.1 | GPR151 conf act inactive | GPR119 counter inactive
